This note sets out measurements from PubChem BioAssay (Tox21).

A short description of assay [1]: qHTS RealTime-Glo MT Cell Viability Assay in HepG2 cells - 8 hour (AID 1224873). Further: nearly all actives have a fitted effect of over 55% in size. Further: potency means the concentration at half of the fitted maximal effect. In a few lines:
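HepG2 cells mixed with RealTime-Glo MT reagents (NanoLuc plus cell-permeant prosubstrate) were seeded at 600 cells/well, incubated 5 h at 37 C/5% CO2, then pinned with compounds in DMSO; nonlytic luminescence tracked viability during 40 h treatment.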
(In qHTS, concentration-response curves come from the screen itself.)

Assay [2] is described as follows: qHTS RealTime-Glo MT Cell Viability Assay in HEK293 cells - 40 hour (AID 1224874). Further: nearly all actives have a fitted effect of over 50% in size. Further: potency means the concentration at half of the fitted maximal effect. As to conditions: RealTime-Glo luminescence; max response: stronger effect = lower value. The method, boiled down:
(§1)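 Kinetic, non-lysing viability readout. Seed HEK293 (600/well) with reagent, incubate 5 h at 37 C/5% CO2, pin 23 nL compound in DMSO, incubate at 37 C, read luminescence at 0, 8, 16, 24, 32, 40 h.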

A short description of assay [3]: A CellTox Green Cytotoxicity Assay to monitor cytotoxicity in HEK293 cells - 24 hour (AID 1224875). Further: nearly all actives have a fitted effect of over 45% in size. Further: potency means the concentration at half of the fitted maximal effect. On activity change: series mostly up to about 77 µM. In a few lines:
(§2)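 Real-time, in one plate: 600 HEK293 cells/well with dead-cell DNA dye, pinned compound after 5 h, 37 C incubation over 40 h; viable cells give no appreciable fluorescence.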

The nature of assay [4]: A CellTox Green Cytotoxicity Assay to monitor cytotoxicity in HepG2 cells - 16 hour (AID 1224876). Further: nearly all actives have a fitted effect of over 45% in size. Further: potency means the concentration at half of the fitted maximal effect. In a few lines:
(§3)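 Cytotoxicity was tracked as dead-cell DNA fluorescence in HepG2 cells treated with test compounds at 37 C; each time-point value comes from one kinetic series spanning 0, 8, 16, 24, 32 and 40 h.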

The nature of assay [5]: qHTS RealTime-Glo MT Cell Viability Assay in HepG2 cells - 32 hour (AID 1224877). Further: nearly all actives have a fitted effect of over 55% in size. Further: potency means the concentration at half of the fitted maximal effect. The method, boiled down: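 Cells + NanoLuc/prosubstrate dispensed (600 cells/well) → 5 h at 37 C/5% CO2 → compounds in DMSO transferred → 40 h incubation at 37 C, luminescence read at 0, 8, 16, 24, 32, 40 h.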
The nature of assay [6]: A CellTox Green Cytotoxicity Assay to monitor cytotoxicity in HepG2 cells - 24 hour (AID 1224878). Further: nearly all actives have a fitted effect of over 45% in size. Further: potency means the concentration at half of the fitted maximal effect. In a few lines:
as §3

Assay [7] is described as follows: A CellTox Green Cytotoxicity Assay to monitor cytotoxicity in HepG2 cells - 40 hour (AID 1224879). Further: nearly all actives have a fitted effect of over 40% in size. Further: potency means the concentration at half of the fitted maximal effect. The method, boiled down:
as §3

Assay [8] in a line: qHTS RealTime-Glo MT Cell Viability Assay in HEK293 cells - 0 hour (AID 1224880). Further: top concentration of the series differs between compounds; nearly all actives have a fitted effect of over 45% in size. In a few lines: as §1
The nature of assay [9]: A CellTox Green Cytotoxicity Assay to monitor cytotoxicity in HEK293 cells - 32 hour (AID 1224881). Further: nearly all actives have a fitted effect of over 40% in size. Further: potency means the concentration at half of the fitted maximal effect. The method, boiled down:
as §2

The nature of assay [10]: A CellTox Green Cytotoxicity Assay to monitor cytotoxicity in HepG2 cells - 0 hour (AID 1224882). Further: nearly all actives have a fitted effect of over 35% in size. The method, boiled down:
as §3

Values joined by “and” are separate entries in the source; they are usually repeats but may differ in a detail not shown here. Equal entries are not always repeated. Inconclusive results are not listed. Where a structure was tested more than once in an assay, its records may differ in their call. Active and inactive are the calls of the source. The call rests on the fitted dose curve; in most records, active means well fitted curve in the direction sought with a large enough effect in the repeat runs; inconclusive means weak or mixed curves; inactive means no such curve, though single readings can be large; an effect the other way counts as inactive or inconclusive.
On the % scale 0 is the no-effect control and ±100 the full control effect.

For `NC(Cc1ccc(Cl)cc1)C(=O)O` (stereo not given), the viability change, negative = cytotoxic in assay [1] is -7.98% [at 0.29 µM] (inactive). The max response in assay [2] is 10.5% (inactive). Besides, the activity change in [3] was -5.17% [at 0.29 µM, stronger effect = higher value] (inactive). In addition, the values for the cytotoxicity increase in [4], in assay [7] and in assay [9] were -4.84% [at 0.29 µM] (inactive), -9.84% [at 0.29 µM] (inactive) and -6.93% [at 0.29 µM] (inactive), respectively. In addition, the activity change, negative = cytotoxic in assay [5] is 0.542% [at 0.29 µM] (inactive). The results for the cytotoxicity in assay [6] and in [10] were -5.86% [at 0.29 µM] (inactive) and -3.58% [at 0.29 µM] (inactive), respectively. In addition, in [8], the activity change, negative = cytotoxicity is 12.3% [at 0.29 µM] (inactive).

For the molecule `CC[C@H]1CN2CCc3cc(OC)c(OC)cc3[C@@H]2C[C@@H]1C[C@H]1NCCc2cc(OC)c(OC)cc21`, the Potency result in assay [1], in assay [3], in assay [4], in assay [8] and in assay [10] was “inactive” throughout. Further, the Potency in [2] was 13.9 nM (active) and 42.5 nM (active); in [6] it was 49.2 µM (active) and 26.8 µM (active); in assay [7], 49.2 µM (active) and 16.9 µM (active).

For `CCCN[C@H]1CCc2nc(N)sc2C1`, the Potency entry in [1], in [3], in assay [5], in assay [6], in assay [7] and in assay [8] was “inactive” throughout. Also, in assay [9], the Potency result was “inactive”. Further, in [2], the max response is -11% (inactive).

As to `CC1=CC(=O)c2ccccc2C1=O`, the Potency in assay [1] was 38.9 µM (active); in assay [2] it was 15.5 µM (active); in assay [3], 24.5 µM (active) and 26.8 µM (active); in assay [4] it was 49 µM (active) and 26.8 µM (active); in assay [5], 49 µM (active); in [6], 43.6 µM (active) and 26.8 µM (active). For the same molecule, the Potency in [7] is 43.6 µM (active) and 26.8 µM (active); in assay [9] it was 19.5 µM (active) and 26.8 µM (active). Moreover, the Potency entry in assay [10] is “inactive”.

`CCOc1ccc2c(c1)C(C)=CC(C)(C)N2`: the Potency entry in assay [1], in [3], in assay [4], in assay [5], in [6] and in [7] was “inactive” in each case. The Potency entry in assay [8], in assay [9] and in assay [10] was “inactive” each time. Further, the max response in [2] is -10.3% (inactive) and 3.02% (inactive).

As for `Nc1cc(Cl)c(-c2cc(Cl)c(N)cc2Cl)cc1Cl`, the Potency entry in assay [1], in [3], in [5], in [8], in assay [9] and in assay [10] was “inactive” throughout. Moreover, the Potency in assay [2] was 6.91 µM (active) and 1.74 µM (active); in assay [4], “inactive and 54.9 µM (active)”; in assay [6] it was “inactive and 54.9 µM (active)”; in [7] it was 4.36 µM (active) and 54.9 µM (active).

For `CCN1CCCC1CNC(=O)c1cc(S(=O)(=O)CC)c(N)cc1OC` (stereo not given), the Potency entry in assay [1], in [3], in assay [4], in [5], in assay [6] and in assay [7] was “inactive” throughout. The Potency result in assay [8], in assay [9] and in [10] was “inactive” throughout. The max response in assay [2] is 2.04% (inactive).

Regarding `CC(N)=O`, the Potency result in [1], in assay [3], in assay [4], in assay [5], in assay [6] and in [7] was “inactive” in each case. The Potency result in assay [8], in assay [9] and in [10] was “inactive” each time. In addition, the max response in assay [2] was 14.5% (inactive).

As for `COC(c1ccccc1)(c1ccccc1)[C@H](Oc1nc(C)cc(C)n1)C(=O)O`, the Potency result in assay [1], in [3], in [4], in assay [5], in [6] and in assay [7] was “inactive” throughout. Also, the Potency result in assay [8], in assay [9] and in assay [10] was “inactive” in each case. Also, the max response in assay [2] is -3.67% (inactive).

Turning to `Cc1cccc2n[nH]nc12`, the Potency entry in assay [1], in [3], in assay [5], in assay [7], in assay [8] and in [9] was “inactive” each time. The Potency result in assay [10] is “inactive”. For the same molecule, in [2], the max response was -0.386% (inactive). In addition, the Potency entry is “inactive and 38.9 µM (active)” in assay [4]; “inactive and 38.9 µM (active)” in [6].

For the molecule `CCCCC/C=C/CC1CC(=O)OC1=O` (stereo not given), the Potency entry in [1], in assay [3], in assay [5], in assay [6], in [7] and in assay [8] was “inactive” each time. Also, the Potency entry in assay [9] and in assay [10] was “inactive” in each case. Further, in assay [2], the max response is 1.06% (inactive).

Consider `CC(C)CCOC(=O)c1ccc(N(C)C)cc1`, for which the Potency entry in assay [1], in assay [3], in [4], in [5], in assay [6] and in assay [8] was “inactive” in each case. Besides, the Potency result in assay [9] and in assay [10] was “inactive” each time. Further, the max response in [2] is 3.04% (inactive). Moreover, in assay [7], the Potency is 1.9 µM (active).

Take `NNCCc1ccccc1`: the Potency result in assay [1], in [3], in assay [5], in assay [6], in assay [7] and in [8] was “inactive” throughout. The Potency entry in assay [9] and in [10] was “inactive” each time. For the same molecule, the max response in assay [2] was -29.6% (inactive) and 3.04% (inactive).

With `COc1ccc(Cc2cnc(N)nc2N)cc1OC`, the Potency entry in assay [1], in assay [3], in [4], in [5], in assay [6] and in assay [7] was “inactive” in each case. The Potency entry in assay [8], in [9] and in [10] was “inactive” throughout. In addition, the max response in assay [2] was 0.446% (inactive).

In the case of `CCn1cc(C(=O)O)c(=O)c2cc(F)c(N3CCNC(C)C3)c(F)c21` (stereo not given), the Potency result in assay [1], in assay [3], in assay [4], in [5], in assay [6] and in assay [7] was “inactive” throughout. In addition, the Potency result in assay [8], in assay [9] and in assay [10] was “inactive” throughout. Moreover, in assay [2], the max response was 14.9% (inactive).

On to `Cc1ccc(-c2cc(C(F)(F)F)nn2-c2ccc(S(N)(=O)=O)cc2)cc1`, for which the Potency in [1] was 48.8 µM (active) and 49 µM (active) and inactive; in [2] it was 21.8 µM (active) and 30.9 µM (active); in [5], 49 µM (active) and inactive; in [6], 19.4 µM (active) and 49 µM (active); in assay [7], 48.8 µM (active) and 49 µM (active); in assay [9], 49 µM (active) and inactive. In addition, the Potency entry in assay [3] and in [8] was “inactive” in each case.

Turning to `O=C(O)Cn1cnnn1`, the Potency result in assay [1], in assay [3], in assay [4], in assay [5], in assay [6] and in assay [7] was “inactive” each time. The Potency result in assay [8], in [9] and in assay [10] was “inactive” throughout. In addition, the max response in [2] was 0.0865% (inactive).

On to `CC(C)(C)c1cc(C(C)(C)C)c(O)c(C(C)(C)C)c1`, for which the Potency entry in [1], in assay [5], in [8] and in [10] was “inactive” throughout. In assay [2], the max response is -7.81% (inactive). In addition, the Potency was 54.9 µM (active) and 38.9 µM (active) in assay [3]; 54.9 µM (active) in assay [6]; 49 µM (active) in [7]; 54.9 µM (active) and 34.7 µM (active) in assay [9].
